# Where “and” joins values, the source holds several entries; their conditions need not be identical. Equal entries are not always repeated. Results filed as inconclusive are left out. Calls of active or inactive are those of the source. How the source made its calls: active means hit-call score of the fitted dose curve at least 0.9, where 1 is the maximum; inconclusive means response in the unintended direction; inactive means score below 0.9.
# Target: Peroxisome proliferator-activated receptor gamma (Homo sapiens) (UniProt P37231)
# Sequence (P37231 whole entry, looked up): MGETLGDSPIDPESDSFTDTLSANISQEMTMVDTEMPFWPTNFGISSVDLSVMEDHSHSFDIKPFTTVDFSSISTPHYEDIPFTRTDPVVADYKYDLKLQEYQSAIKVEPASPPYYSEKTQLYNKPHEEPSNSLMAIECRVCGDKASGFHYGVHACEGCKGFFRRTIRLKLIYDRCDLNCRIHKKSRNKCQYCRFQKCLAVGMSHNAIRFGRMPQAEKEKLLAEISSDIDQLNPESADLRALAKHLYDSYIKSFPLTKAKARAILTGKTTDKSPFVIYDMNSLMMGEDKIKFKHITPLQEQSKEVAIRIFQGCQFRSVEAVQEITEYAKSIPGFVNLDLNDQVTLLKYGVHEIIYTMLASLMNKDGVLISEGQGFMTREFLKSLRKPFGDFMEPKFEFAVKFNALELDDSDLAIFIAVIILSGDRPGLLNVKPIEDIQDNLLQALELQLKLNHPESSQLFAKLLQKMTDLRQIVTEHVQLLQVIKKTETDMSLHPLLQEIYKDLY
# Assay: ATG_PPARg_TRANS: Attagene TRANS-FACTORIAL HepG2 Assay for human Peroxisome Proliferator-activated Receptor-gamma (PPARg) (AID 2283007)
# Protocol: ATG_TRANS is a cell-based, multiplexed-readout assay that uses HepG2, a human liver cell line, with measurements taken at 24 hours after chemical dosing in a 24-well plate.ATG_PPARg_TRANS is one of 30 assay component(s) measured or calculated from the ATG_TRANS assay. It is designed to make measurements of mRNA induction, a form of inducible reporter, as detected with fluorescence intensity signals by Reverse transcription polymerase chain reaction (RT-PCR) and Capillary electrophoresis technology.Data from the assay component ATG_PPARg_TRANS was analyzed into 1 assay endpoint. This assay endpoint, ATG_PPARg_TRANS, was analyzed in the positive analysis fitting direction relative to DMSO as the negative control and baseline of activity. Using a type of inducible reporter, measures of mRNA for gain-of-signal activity can be used to understand the reporter gene at the transcription factor-level as they relate to the gene PPARG. Furthermore, this assay endpoint can be referred to as a primary readout, because this assay has produced multiple assay endpoints where this one serves a reporter gene function. To generalize the intended target to other relatable targets, this assay endpoint is annotated to the nuclear receptor intended target family, where the subfamily is non-steroidal.
# Human liver HepG2 cells are transiently transfected with multiple reporter transcription units (MRTUs) in 6-well plates using FuGene 6 reagent (Roche; 3 ml FuGene/1 mg DNA). The MRTU constructs are regulated by a cis-regulating element (promoter). […] A major difference between the CIS and TRANS system is that in CIS activities of endogenous TFs are measured, whereas the TRANS assay evaluates changes in activities of exogenous, chimeric NR-Gal4 proteins. […] At the end of 24 hour incubation, total RNA was isolated using TriZol reagent (Invitrogen). The isolated RNA is then reverse-transcribed using oligo(dT) primer and Mo-MLV reverse transcriptase (Invitrogen) with DNAse I (Ambion) treatment for 30 min. The one-tenth of the produced cDNA was amplified by PCR using Taq DNA polymerase (Invitrogen) and two reporter sequence-specific primers. The PCR products were fluorescently labeled by primer extension with 6-arboxyfluorescein (6-FAM) 5'-labeled reporter sequence-specific primer (2 min at 95 C, 20 s at 68 C and 10 min at 72 C) and these products were digested with 5U of HpaI (New England Biolabs) for 2h at 37 C. The fragments were purified using Qiaquick PCR columns (Qiagen), analyzed on an ABI 3130xL genetic analyzer (Applied Biosystems) with peak positions identified by using a set of X-rhodamine (ROX)-labeled MapMarker1000 molecular weight standards (BioVentures). The raw capillary electrophoresis data was processed using Attagraph software (Attagene).
SMILES,outcome,AC50
O=C(O)C(F)(F)C(F)(F)C(F)(F)C(F)(F)F,inactive,–
O=C(O)C(F)(F)C(F)(F)C(F)(F)C(F)(F)C(F)(F)C(F)(F)C(F)(F)C(F)(F)Cl,–,31.1 µM (active) and 34.1 µM (active)
c1ccc(B(c2ccccc2)c2ccccc2)cc1,–,33.9 µM (active)
O[Si](c1ccccc1)(c1ccccc1)c1ccccc1,–,44.4 µM (active)
COC(=O)C1CCC(C(=O)OC)CC1 (stereo not given),inactive,–
OC[C@@H](O)[C@@H](O)[C@H](O)[C@@H](O)CO,inactive,–
O=C(O)C(F)(F)C(F)(F)C(F)(F)F,inactive,–
FC(F)(F)C(F)(F)CNCC(F)(F)C(F)(F)F,inactive,–
O=C(O)C(F)(F)C(F)(F)C(F)(F)C(F)(F)C(F)(F)C(F)(F)C(F)(F)C(F)(F)C(F)(F)C(F)F,–,25.8 µM (active)
CCCCCCS,inactive,–
FC(F)(I)C(F)(F)C(F)(F)C(F)(F)I,–,48.6 µM (active)
CCCCCC=O,inactive,–
O=C(CC(=O)C(F)(F)C(F)(F)F)C(F)(F)F,–,76.1 µM (active) and 61.2 µM (active)
C#C[C@]1(O)CC[C@H]2[C@@H]3CCc4cc(OC)ccc4[C@H]3CC[C@@]21C,inactive,–
O=S(=O)(OCCOC(F)(F)F)C(F)(F)F,inactive,–
CNC(=S)NC,inactive,–
CCCCC(CC)COP(=O)(O)OCC(CC)CCCC (stereo not given),–,7.51 µM (active)
CCCCCCC(C)OC(=O)CCCCC(=O)OC(C)CCCCCC (stereo not given),inactive,–
O=C(O)C(F)(OC(F)(F)C(F)(OC(F)(F)C(F)(F)C(F)(F)F)C(F)(F)F)C(F)(F)F (stereo not given),inactive,–
O=C(O)C(F)(OC(F)(F)C(F)(OC(F)(F)C(F)(OC(F)(F)C(F)(F)C(F)(F)F)C(F)(F)F)C(F)(F)F)C(F)(F)F (stereo not given),inactive,–

SMILES,outcome,AC50
Nc1ccc(S(=O)(=O)Nc2nccs2)cc1,inactive,–
CC(C)(C)c1ccc(OC2CCCCC2O)cc1 (stereo not given),–,28.4 µM (active)
OCC(F)(F)C(F)(F)C(F)(F)C(F)F,inactive,–
O=C(O)C=C(C(F)(F)F)C(F)(F)F,inactive,–
C=C(C)C(=O)OCC(F)(F)C(F)(F)C(F)(F)F,inactive,–
O=S(=O)(OCC(F)F)C(F)(F)F,inactive,–
COC(OC(C)=O)c1ccccc1 (stereo not given),inactive,–
O=S(=O)(O)C(F)(F)C(F)(F)C(F)(F)C(F)(F)C(F)(F)C(F)(F)C(F)(F)F,–,33.4 µM (active) and 33.2 µM (active)
C=CC/C=C/C/C=C/C/C=C/C,inactive,–
FC(F)(F)C(F)(F)C(F)(F)C(F)(F)C(F)(F)C(F)(F)C(F)(F)C(F)(F)F,inactive,–
OCC(F)(F)C(F)(F)C(F)(F)F,inactive,–
Nc1cc(Cl)c(N)c(Cl)c1,–,38.7 µM (active)
CCCCOCCOCCOC(=O)CCCCC(=O)OCCOCCOCCCC,inactive,–
CO[Si](OC)(c1ccccc1)c1ccccc1,inactive,–
CCO[Si](CCC(F)(F)C(F)(F)C(F)(F)C(F)(F)C(F)(F)C(F)(F)F)(OCC)OCC,inactive,–
Cc1cc(C)cc(O)c1,inactive,–
FC(F)(F)C(F)(F)C(F)(F)N(C(F)(F)C(F)(F)C(F)(F)F)C(F)(F)C(F)(F)C(F)(F)F,inactive,–
FC(F)(F)C(F)(F)C(F)(F)C(F)(F)C(F)(F)C(F)(F)CC1CO1 (stereo not given),inactive,–
CC(C)c1ccccc1N,inactive,–
[Co],inactive,–

# Source: PubChem BioAssay (EPA / NIEHS)
